The text below walks through data of ChEMBL document CHEMBL3988442, “University of Dundee, Small-Polar-MMV Screening Library” (2021).

SMILES strings stand for the structures.

The experiment has as its target Shiga toxin 2 (Escherichia coli O157:H7) (UniProt P09385+P09386). The experiment in a line: E. coli 0.157:H7 Shiga Toxin SOP - stx2 screening assay. It is filed as functional. Also noted: scale not given: direction of the effect not stated beside the values. Particulars: 30 µM.
As for `Cc1nc(C)n(CC2CCCCN2CC(=O)NC2CCOCC2)n1` (stereo not given), the Percent Effect is -17.4%.
Turning to `CNS(=O)(=O)c1ccc(C(=O)N2CCCC(n3cccn3)C2)cc1` (stereo not given), the Percent Effect worked out at 2.6%.
The result for `CN(CCNC(=O)Nc1ccncc1)C1CCCCC1` reads -5.92%; that for `Cc1nccn1C1CCCN(C(=O)c2ccc(N(C)C)nc2)C1` (stereo not given), 26%; that for `CN(CCCc1cnn(C)c1)C(=O)C1CCOC1` (stereo not given), -36.5%.
The result for `Cc1ccc2c(n1)N(CCn1cccn1)CCN(C(=O)NC1CC1)C2` reads 6.77%; that for `CC(C)(C(=O)NCC(N)=O)c1ccccc1F`, -19.3%.
With `CN(Cc1cccc(Cl)c1)S(=O)(=O)N1CCOCC1`, the Percent Effect turned out to be 7.77%.
The result for `CCN(Cc1nc2c(cnn2C)c(=O)[nH]1)Cc1cccs1` reads 5.32%.
For `CCNc1cc2c(nn1)CCN(C(=O)CC1CCCCC1)C2`, the Percent Effect was -4.17%.
As to `Cc1[nH]c2ccccc2c1-c1ccnc(NC[C@H](O)CO)n1`, the Percent Effect is -30.4%.
On to `Cc1ncc(CN(C)CC2CCCN2c2cccnn2)s1` (stereo not given), for which the Percent Effect was 9.48%.
Turning to `Cc1cccc2cc(CNCCCN3CCOCC3)c(=O)[nH]c12`, the Percent Effect is -27.9%.
Regarding `Cc1nccc(CN2CCC(c3nnsc3S(C)(=O)=O)CC2)n1`, the Percent Effect is 5.72%.
As for `CCc1nc(CN2CCCC(N(C)Cc3cnn(C)c3)C2)no1` (stereo not given), the figure is -30.2%; as for `Cc1cc(CN(C)C(=O)NC2CCS(=O)(=O)C2)no1` (stereo not given), 14.9%; as for `Cc1ncccc1NC(=O)[C@H]1C[C@@H]2CCN(Cc3nccs3)C[C@@H]2O1`, 0.675%.
Take `Cc1cnn(CC2CCCCN2CCn2cncn2)c1` (stereo not given): the Percent Effect was -38%.
Turning to `CCCS(=O)(=O)N1CCC2(CN(c3cnn(C)c3)C(=O)CN2C)C1` (stereo not given), the Percent Effect was -13.9%.
As for `CCCc1cc(=O)n(CC(N)=O)c(-n2nc(C)cc2C)n1`, the figure is -3.82%.
For the molecule `O=C(CCc1nccs1)N1CCCC(N2CCNC2=O)C1` (stereo not given), the Percent Effect is -8.24%.
The result for `CN(Cc1ccco1)C(=O)[C@H]1CSCN1C(=O)OC(C)(C)C` reads 10.2%; that for `Cc1nn(C)c(N(C)C)c1CNCc1ccc(OCC(N)=O)cc1`, -11.7%.
As for `CCc1cnc(N2CCC3(CC2)CN(c2cccnc2)C(=O)CO3)nc1`, the figure is -6.76%; as for `CCN1CC2(CC1=O)CN(Cc1cccs1)CCN(C(=O)C(C)C)C2` (stereo not given), 0.818%.
Consider `CC(C)c1csc(C2CCCN(C(=O)c3ccc(=O)n(C)n3)C2)n1` (stereo not given), for which the Percent Effect was -6.52%.
`CCOc1ccc(CNCCCn2ccnc2)cc1Br`: the Percent Effect was -77.4%.
As for `NC(=O)c1cccc(CC2CCN(C(=O)CCCN3CCOCC3)C2)c1` (stereo not given), the figure is -6.5%.
As for `Cc1cnn(CC2CCCN2Cc2nccn2C)c1` (stereo not given), the Percent Effect is 7.58%.
The result for `COC(=O)CCc1c(C)nn(-c2nc(C)cc(=O)[nH]2)c1C` reads -12.7%; that for `Cc1[nH]ncc1C(=O)N1CCCC(n2cncn2)C1` (stereo not given), 22.7%.
As to `O=C(NC1CC1)[C@H]1CC[C@@H]2[C@@H](CCN2c2ncc(F)cn2)O1`, the Percent Effect was -23%.
As for `Cn1cc(Br)c(=O)c(NS(=O)(=O)c2cc(F)ccc2Cl)c1`, the figure is 16.3%; as for `CCOCC(O)CN1CCN(C(=O)c2ccccc2Cl)CC1` (stereo not given), 24.8%.
Consider `O=C(Nc1nc2c(s1)CN(S(=O)(=O)C1CC1)CC2)c1c(F)cccc1F`, for which the Percent Effect worked out at 2.22%.
The result for `CC(=O)N1CCN([C@@H]2CC[C@@H](NC(=O)c3cncc(C)c3)[C@H]2O)CC1` reads -14%.
As for `c1cnnc(NCC2CN(CCN3CCCCC3)CCO2)c1` (stereo not given), the figure is -5.19%; as for `Cc1nc(C)n(CC2CCCN(CC(=O)Nc3c(C)n[nH]c3C)C2)n1` (stereo not given), 32.2%.
For `NCc1cnn(-c2ccccc2C(=O)NCc2ccncc2)c1`, the Percent Effect was determined as 13.2%.
In the case of `CC(C)Cc1noc(CN2CCC(NC(=O)c3cccs3)CC2)n1`, the Percent Effect was -32.8%.
